Data taken from PubChem BioAssay AID489008 (National Center for Advancing Translational Sciences (NCATS), 2010).
Inconclusive results are not listed. The source made the active and inactive calls. Calls follow the shape of the dose curve; as a rule, active = well fitted inhibition curve with a large enough effect; inconclusive = small, poorly fitted or top-dose-only effect; inactive = flat fitted curve, though single readings scatter.

Target: Ferritin light chain (Equus caballus) (UniProt P02791)
Sequence (P02791 2-175 limits assumed): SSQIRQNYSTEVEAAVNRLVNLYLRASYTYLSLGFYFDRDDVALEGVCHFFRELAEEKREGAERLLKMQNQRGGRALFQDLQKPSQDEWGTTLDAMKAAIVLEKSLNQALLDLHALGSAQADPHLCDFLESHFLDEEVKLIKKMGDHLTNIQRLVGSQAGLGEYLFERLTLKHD
Assay: Confirmation Assay for Identification of Novel General Anesthetics; also: nearly all actives have a fitted effect of over 40% in size
Details: apoferritin 1-aminoanthracene fluorescence displacement
Outline: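 Horse apoferritin (10 uM) pre-loaded with 1-AMA (50% saturated, PBS) exposed to compounds 10 min at room temperature; loss of 1-AMA fluorescence (380/535 nm) scaled between free and bound ligand, curves fitted with Hill equation.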
Potency is read from the fitted curve at half-maximal effect.

Potency, active:
ClC1(Cl)CC1CSc1nc2ccccc2[nH]1 (centres undefined) 15.8 µM
COc1cccc(C(=O)COC(=O)CCC(=O)c2ccccc2)c1 7.94 µM
Cc1ccc(Cn2cccc(NC(=O)NC3CCCCC3)c2=O)cc1 15.8 µM
Cc1cccc(OCCC(=O)OCC(=O)N2CCc3ccccc32)c1 10 µM
Cc1ccc(CCC(=O)Nc2cc(Cl)ccc2Cl)o1 7.94 µM
O=C(Cc1ccccc1)N1CCc2ccccc21 14.1 µM
Cc1ccc(OCC(=O)N2CCCCCCC2)cc1C 35.5 µM
CCCCOC(=O)Nc1ccc(C)c(Cl)c1 17.8 µM
O=C(CCC1CCCCC1)Nc1nncs1 15.8 µM
O=C(CSc1ccc(F)cc1)NC12CC3CC(CC(C3)C1)C2 15.8 µM
CC(NC(=O)COC(=O)C1=COCCO1)C12CC3CC(CC(C3)C1)C2 (centres undefined) 14.1 µM
O=C(COC(=O)c1cccs1)NCC1CCCCC1 20 µM
Cc1cc(C(F)(F)F)n(-c2ccc(N)cc2)n1 17.8 µM
CCc1ccc(NC(=S)N2CCCCCCC2)cc1 14.1 µM
Nc1nc(-c2ccc3c(c2)CCCC3)cs1 28.2 µM
O=C(CCSc1ccccc1)NC(=O)COC(=O)C1CCCCC1 35.5 µM
CC(C)c1ccc(NC(=O)C2CC3CCC2C3)cc1 (centres undefined) 31.6 µM
N#CC(Nc1ccccc1)c1ccccc1OCc1ccccc1 (centres undefined) 35.5 µM
Nc1cc(Cl)ccc1Oc1ccc2ccccc2c1 15.8 µM
